The results in this text go back to PubChem BioAssay AID652231 (Johns Hopkins Ion Channel Center, 2013).

Molecules are shown by their SMILES. About 55 (2%) of roughly 2,300 compounds were called active.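 Rule for the calls: active = duplicate-averaged calcium signal over 20% of the ionomycin maximum, relative to buffer baseline; inactive = the rest.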 The list comes from a sample in which actives are over-represented; it also holds similar structures and randomly drawn compounds.

The assay is described as follows: compound-evoked intracellular calcium rise – cell-based, counter-screen for TMEM16A inhibitor project, confirmation (AID 652231).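 For calcium response (% of ionomycin): each well's signal is peak minus trough fluorescence divided by its pre-addition baseline; 0% = buffer wells and 100% = ionomycin wells.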 The following applies: TMEM16A/YFP HEK293, Fluo4 calcium mobilization, at 10 µM; hits give high values. A general note: Calcium flux is commonly read through the fluorescence of an indicator in the cells.
As to `COc1ccc(-c2nc(CCNC(=O)c3ccc(Br)o3)cs2)cc1`, the calcium response (% of ionomycin) result was “inactive”.

In the case of `C=C(C)Cn1c(C)cc(C)c(S(=O)(=O)c2ccccc2C)c1=O`, the calcium response (% of ionomycin) entry is “inactive”. For `CCN(CC)S(=O)(=O)c1ccc(N(C)Cc2ccc(C(F)(F)F)cc2)nc1` the value was “inactive”; for `COC(=O)c1ccc(COC(=O)c2c(C)nn(Cc3ccccc3Cl)c2Cl)o1`, “inactive”; for `Cc1nc(CNS(=O)(=O)c2ccc(Oc3ccccc3)cc2)cs1`, “inactive”.

As for `S=C(NCc1cccs1)Nc1ccc(Cl)cc1`, the calcium response (% of ionomycin) result is “inactive”. `Cc1ccc(-n2[nH]c(C)c(/C=N/N3C(=O)c4cccc5cccc(c45)C3=O)c2=O)cc1`: the calcium response (% of ionomycin) is 43.5% (active). With `O=C(NCCc1ccc2c(c1)OCCO2)c1cc2ccccc2o1`, the calcium response (% of ionomycin) result was “inactive”.

Turning to `Cc1cccc(-n2c(SCC(N)=O)nc3c(c2=O)C2(CCCCC2)Cc2ccccc2-3)c1`, the calcium response (% of ionomycin) result is “inactive”.

`CCOC(=O)C(Sc1ncc(C#N)c(N)n1)C(C)C` (stereo not drawn): the calcium response (% of ionomycin) result is “inactive”. Turning to `Fc1ccc2[nH]c3c(N4CCSCC4)ncnc3c2c1`, the calcium response (% of ionomycin) entry is “inactive”. Consider `Cc1cc(C=O)c(C)n1-c1ccc(NC2CCCCC2)c([N+](=O)[O-])c1`, for which the calcium response (% of ionomycin) result was “inactive”. The value for `Cc1nc(SCC(=O)N2CCc3ccccc3C2)c2c(C)c(C)sc2n1` was “inactive”. With `N#CC1=C(SCc2ccccc2)NC(=O)C(C#N)C12CCCC2` (stereo not drawn), the calcium response (% of ionomycin) entry is “inactive”. The value for `O=C(NC(=S)Nc1ccccc1C(=O)O)c1ccc(-c2ccc(Br)cc2)o1` was 29% (active); that for `O=C(COC(=O)CCc1c[nH]c(=O)[nH]1)Nc1ccccc1Cl` was “inactive”. For `Cc1nc2ccccc2cc1OCc1ccc(F)cc1` the value was “inactive”; for `Cn1c(CCN2CCCCCC2)nc2cc(NC(=O)Nc3ccccc3)ccc21`, “inactive”; for `Cc1cccc(N=Nc2c(O)[nH]c3ccc(F)cc23)c1`, “inactive”. Consider `N#Cc1nc(N)nc(N(c2ccccc2)c2ccccc2)n1`, for which the calcium response (% of ionomycin) entry was “inactive”. Regarding `O=C(CN1CCN(C(=S)NC2CCCC2)CC1)Nc1ccc(Oc2ccccc2)cc1`, the calcium response (% of ionomycin) entry was “inactive”. In the case of `CCCCNC(=O)CSc1nc2n[nH]c(C)c2c(=N)n1-c1cccc(Cl)c1C`, the calcium response (% of ionomycin) result was “inactive”. In the case of `COc1ccc2[nH]cc(/C=C(/C#N)S(=O)(=O)c3ccccc3)c2c1`, the calcium response (% of ionomycin) entry was “inactive”. The value for `c1ccc(-c2nnc(SCc3nc4ccccc4[nH]3)o2)cc1` was “inactive”; that for `COc1ccc(CN(C)C(=O)CC(c2ccccc2)c2ccccc2)cc1` was “inactive”. The value for `CC(=O)c1c(C)[nH]c(C(=O)COC(=O)c2cccc(S(=O)(=O)N(C)c3ccccc3)c2)c1C` was “inactive”; that for `CC(NC(=O)c1ccco1)C(=O)Nc1nc(-c2ccccn2)cs1` (stereo not drawn) was “inactive”. Consider `Cc1ccc(-n2ncc3c(N4CCN(c5ccc(F)cc5)CC4)ncnc32)c(C)c1`, for which the calcium response (% of ionomycin) result was “inactive”. Take `Cc1ccc(N)cc1-n1c(C)ccc1C`: the calcium response (% of ionomycin) result is “inactive”.

With `CCOC(=O)N1CCN(C(=O)c2ccc3c(c2)N(Cc2ccc(C)cc2)CCS3)CC1`, the calcium response (% of ionomycin) result was “inactive”. Take `Cc1ccc(NC(=O)CN(C)CC(=O)Nc2cccc(F)c2)cc1[N+](=O)[O-]`: the calcium response (% of ionomycin) entry is “inactive”.

Take `COc1ccc(-n2c(C)cc(C(=O)CSc3nnc(-c4cccs4)o3)c2C)cc1`: the calcium response (% of ionomycin) result was “inactive”. The value for `CC(=O)c1cc(CN2CCC(C(=O)Nc3cccc(-c4cscn4)c3)CC2)cs1` was “inactive”; that for `CCOC(=O)C1CCN(c2ncnc3c2oc2ccc(Br)cc23)CC1` was “inactive”.

`COc1ccc(C(=O)NC2CCCc3c2cnn3-c2cccc(C)c2C)c(OC)n1` (stereo not drawn): the calcium response (% of ionomycin) entry is “inactive”.

On to `O=C(CNCCC1=CCCCC1)Nc1ccccc1N1CCCCCC1`, for which the calcium response (% of ionomycin) result was “inactive”. The value for `O=C(COc1ccccc1)NCc1ccc2c(c1)OCO2` was “inactive”. For `Cc1ccc(C(=O)O)cc1-c1ccc(/C=C2\SC(=O)N(CC(=O)Nc3ccc4c(c3)OCO4)C2=O)o1` the value was “inactive”; for `CCCC(=O)Nc1ccccc1N1CCN(C(=O)c2ccccc2)CC1`, “inactive”. For `Cc1ccc(F)cc1NC(=O)Cc1nn(C)c(=O)c2ccccc12` the value was “inactive”; for `CCOC(=O)N1CC=C2C(C#N)=C(N)C(C#N)(C#N)[C@H](c3cccs3)[C@H]2C1`, “inactive”; for `CCCCCc1ccc(-c2ccc(C(=O)O)cc2)nc1`, “inactive”.

Turning to `CSc1nsc(NC(=O)Nc2ccccc2)n1`, the calcium response (% of ionomycin) entry is “inactive”.

On to `Cc1ccc(-c2noc(CSc3nnnn3-c3ccccc3)n2)cc1`, for which the calcium response (% of ionomycin) result was “inactive”. For the compound `O=C(O)c1ccc(NC(=O)C2CCCCC2)cc1`, the calcium response (% of ionomycin) result was “inactive”.

As for `COc1cccc(CNS(=O)(=O)c2ccc3c(c2)CC(C)N3C(=O)C2CCC2)c1` (stereo not drawn), the calcium response (% of ionomycin) result was “inactive”. The value for `Cc1nc2c(C(=O)NCc3ccc4c(c3)OCO4)c[nH]n2c(=O)c1Cc1ccccc1F` was “inactive”; that for `Cc1ccc2c(c1)N(CC(=O)N1CCCc3ccccc31)C(=O)C(C)O2` (stereo not drawn) was “inactive”; that for `COc1cc(CC(=O)Nc2nc(-c3ccc(F)c(F)c3)cs2)cc(OC)c1OC` was “inactive”. For `COc1ccc(CNc2nnnn2C)cc1` the value was “inactive”. For `O=C(N/N=C/c1cc(Cl)cc([N+](=O)[O-])c1O)C(O)(c1ccccc1)c1ccccc1` the value was “inactive”; for `CCc1cc2c(N3CCN(c4nnc(CC)s4)CC3)ncnc2s1`, “inactive”; for `O=C(Nc1ccccc1)c1ccccc1NC(=O)C(F)(F)F`, “inactive”.

On to `Cc1ccc(C)c(N2CCN(C(=O)CCCCn3c(=O)[nH]c4ccccc4c3=O)CC2)c1`, for which the calcium response (% of ionomycin) result was “inactive”. The value for `CCCc1cc(=S)n2c([nH]c3ccccc32)c1C#N` was “inactive”; that for `C=CCSc1nsc(NC(=O)Nc2cccc(C(C)=O)c2)n1` was “inactive”; that for `COc1ccc(NC(=O)C2=CC(c3ccc(OC)c(OC)c3)=NS(=O)(=O)N2C)cc1` was “inactive”. The value for `Cc1ccc(-c2csc(-c3c[nH]c4ccccc34)n2)cc1` was “inactive”. For `S=C(NCc1ccc(Cl)cc1)NC12CC3CC(CC(C3)C1)C2` the value was “inactive”; for `CC(C)(C)C(=O)/C(C#N)=C/c1ccc(O)cc1`, “inactive”. Consider `O=c1cc(C(F)(F)F)[nH]c(=O)n1C1CCCCC1`, for which the calcium response (% of ionomycin) result was “inactive”. For `CN(c1cccc(NC(=O)c2ccc(CN3CCc4ccccc4C3)cc2)c1)S(C)(=O)=O` the value was “inactive”; for `O=C1c2ccccc2C(Nc2ccc3c(c2)OCCO3)N1Cc1ccco1` (stereo not drawn), “inactive”; for `S=C(NCC1CCCO1)N1CCN(c2ccc(Cl)c(Cl)c2)CC1` (stereo not drawn), “inactive”.

`CCCOc1ccc(Cc2c(Cl)nc(SC)nc2NC)cc1`: the calcium response (% of ionomycin) entry is “inactive”. For `Cc1cc(C)cc(NS(=O)(=O)c2ccc(Oc3ncc(C(F)(F)F)cc3Cl)cc2)c1` the value was “inactive”; for `COc1ccc(OCC(=O)NCCc2ccc(S(N)(=O)=O)cc2)cc1`, “inactive”; for `COc1ccc(S(=O)(=O)NCCCCOc2ccc(Cl)cc2)cc1`, “inactive”.
